From PubChem BioAssay AID2098 (Broad Institute, 2009) come the findings set out here.

Each structure is given as a SMILES string. The whole screen tested about 300,000 compounds, of which about 2,300 (0.77%) were called active.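 The calls were made as follows: active = more than half of replicate wells show activity change below -50%, luminescence cut by over half; inconclusive = some wells, but at most half, below -50%; inactive = no replicate well below -50%.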 For the sample, actives were picked, then their nearest neighbours and some compounds at random.

The assay is described as follows: HSF1 inhibitors in luciferase reporter cells, primary screen, cell-based, NIH3T3, luminescence (AID 2098).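 Also: luciferase reports HSF-1 transcriptional activity via heat shock element; 0% = median of DMSO wells and -100% = zero luminescence signal.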 Particulars: NIH3T3-HGL HSE-luciferase, MG132-induced, luminescence 8 h; stronger effect = lower value; screened at 7.5 µM (by protocol). In general terms: Reporter assays use an easily measured gene product as a stand-in for the process of interest.
Take `COc1ccc(C2=NN(c3nc4ccccc4s3)C(=O)C2)cc1`: the activity change, negative = inhibition was 1.26% (inactive).

Turning to `O=C(Nc1cccc2ncccc12)c1ccc(-c2ccc(Cl)cc2Cl)o1`, the activity change, negative = inhibition is 8.41% (inactive).

Consider `CCOc1ccc(NS(=O)(=O)c2ccc(C(=O)NC3CCN(Cc4ccccc4)CC3)cc2)cc1`, for which the activity change, negative = inhibition was -0.719% (inactive).

As to `CCC(=O)N1CCc2cc(Br)c(S(=O)(=O)NCCN3CCCCC3CC)cc21` (stereo not given), the activity change, negative = inhibition was -1.08% (inactive).

As for `CCOc1ccc(N=C2NC(=O)S/C2=C\c2ccc(O)cc2)cc1`, the activity change, negative = inhibition was 8.7% (inactive).

As to `Cc1ccc(C)c(OCCC(=O)OCC(=O)NC(=O)NCc2ccccc2)c1`, the activity change, negative = inhibition was -6.76% (inactive).

For the molecule `CCOC(=O)c1c(C)[nH]c(C(=O)OCC(=O)c2ccc(OC)cc2OC)c1C`, the activity change, negative = inhibition was 1.38% (inactive).

As for `COC(=O)c1sc(NC(=O)c2ccc(OC)cc2OC)nc1C`, the activity change, negative = inhibition is -40.1% (inactive).

Consider `COc1cc(SC)ccc1C(=O)Nc1cc(C)ccn1`, for which the activity change, negative = inhibition is 28.6% (inactive).

Turning to `Cc1cc(C(=O)CSc2nc(N)cc(=O)[nH]2)c(C)n1Cc1ccco1`, the activity change, negative = inhibition was -33.6% (inactive).

Consider `COC(=O)[C@@]12CCCN1[C@H](c1ccc(-c3ccc(F)cc3)c(OC)c1)[C@H]1C(=O)N(C)C(=O)[C@H]12`, for which the activity change, negative = inhibition is 20.6% (inactive).

For `NC(=O)c1ccsc1NC(=O)COC(=O)Cc1n[nH]c(=O)c2ccccc12`, the activity change, negative = inhibition is -1.64% (inactive).

As to `C=CCNc1ncnc2ccc(Br)cc12`, the activity change, negative = inhibition was -13.4% (inactive).

On to `CCCCC(CC)CNC(=O)CCCCn1c(=O)[nH]c2ccsc2c1=O` (stereo not given), for which the activity change, negative = inhibition was 1.08% (inactive).

As to `COc1cc(Cl)ccc1OCc1cc(C(=O)N(C)CCc2c(C)n[nH]c2C)no1`, the activity change, negative = inhibition is 11.4% (inactive).

Consider `COc1cccc(N2CC(NS(=O)(=O)c3ccc(Cl)cc3)CC2=O)c1` (stereo not given), for which the activity change, negative = inhibition is 8.69% (inactive).

Consider `O=C(Nc1cccc2ncccc12)C(Cl)(Cl)Cl`, for which the activity change, negative = inhibition was -59.5% (active).

For the molecule `O=C(Nc1ccc(F)c(Cl)c1)C1CCN(S(=O)(=O)c2cccnc2)CC1`, the activity change, negative = inhibition was -56.8% (active).

As to `CCOc1ccc(NS(=O)(=O)c2ccc(C(=O)NCC(c3ccccc3OC)N3CCCC3)cc2)cc1` (stereo not given), the activity change, negative = inhibition is -3.53% (inactive).

With `CCN(CCCNC(=O)CCn1c(=O)[nH]c2ccsc2c1=O)c1ccccc1`, the activity change, negative = inhibition was -61.9% (active).

Regarding `CCn1ccnc1CN(C)C(=O)c1cc(COc2ccc(-n3cncn3)cc2)on1`, the activity change, negative = inhibition is -9.56% (inactive).

On to `Cc1ccc(NC(=O)NCC(c2cccnc2)N2CCOCC2)cc1` (stereo not given), for which the activity change, negative = inhibition was -69.8% (active).

With `CC(=O)Nc1cccc(C(=O)OCC(=O)c2ccc3c(c2)OCO3)c1`, the activity change, negative = inhibition is -8.13% (inactive).

In the case of `Cc1nc2ccccc2n1CC(O)c1ccccc1` (stereo not given), the activity change, negative = inhibition was -6.27% (inactive).

Take `O=S1(=O)CC/C(=N\Nc2ccc(F)cc2)c2ccsc21`: the activity change, negative = inhibition was -74.8% (active).

On to `Cc1cccc(N=C2NN=C(c3c[nH]c4ccccc34)CS2)c1`, for which the activity change, negative = inhibition is 14.3% (inactive).

With `Cc1cccc(CS(=O)(=O)c2ncc(Cl)c(C(=O)Nc3ccc(F)cc3)n2)c1`, the activity change, negative = inhibition was 13.2% (inactive).

In the case of `O=[N+]([O-])c1ccc(O)c(/C=N/Nc2ccccc2[N+](=O)[O-])c1`, the activity change, negative = inhibition was 2.12% (inactive).

On to `O=C(NCC(=O)N1CCCC(C(F)(F)F)C1)c1ccccc1F` (stereo not given), for which the activity change, negative = inhibition is -2.16% (inactive).

In the case of `O=C(Nc1c(Br)cc2c(c1Br)Cc1ccccc1-2)C(F)(F)F`, the activity change, negative = inhibition was -5.38% (inactive).

Take `O=C(c1ccc(O)cc1)c1ccc(C(=O)O)c(C(=O)O)c1`: the activity change, negative = inhibition was -68% (active).

Consider `CCOc1ccc(OCc2cccc(C(=O)N(CC)CC)c2)cc1`, for which the activity change, negative = inhibition was -51.8% (active).

In the case of `COc1ccc(Cl)cc1C=CC=NNC(=O)c1ccncc1`, the activity change, negative = inhibition was 5.04% (inactive).

In the case of `CN1CCN(C(=O)C2C3C=CC(C3)C2C(=O)O)CC1` (stereo not given), the activity change, negative = inhibition was -0.614% (inactive).

Consider `CCc1ccccc1NC(=O)CSc1nnc(-c2ccncc2)o1`, for which the activity change, negative = inhibition is -75.8% (active).

With `Cc1cc(Br)ccc1NC(=O)CN(C)C(=O)CN1C(=O)NC2(CCCC2)C1=O`, the activity change, negative = inhibition was -4.3% (inactive).

For `COc1ccc(C(=O)NCC(c2ccco2)N2CCc3ccccc32)cc1OC` (stereo not given), the activity change, negative = inhibition was 2.71% (inactive).

For the molecule `COc1ccc(C2=NN(C(=O)CSc3nc(=O)n4ccc(C)cc4n3)C(c3ccc(C)cc3)C2)cc1` (stereo not given), the activity change, negative = inhibition was 11.2% (inactive).

On to `CCOc1ccc(NCCC(=O)c2ccc3c(c2)OCO3)cc1`, for which the activity change, negative = inhibition was -1.61% (inactive).

In the case of `O=C(NC1CC1)C1=C[C@H](c2coc3ccccc3c2=O)C[C@H](OCCCCO)O1`, the activity change, negative = inhibition is -5.11% (inactive).

In the case of `C=CCN1C=C2C(=O)C(C)(OC(=O)CCc3ccccc3)C(=O)C=C2C=C1c1ccc(C#N)cc1` (stereo not given), the activity change, negative = inhibition was -1.82% (inactive).

Take `COCCN1C=C2C(=O)C(C)(OC(=O)C3CCCC3)C(=O)C=C2C=C1c1ccsc1` (stereo not given): the activity change, negative = inhibition was 0.381% (inactive).

Turning to `COc1ccccc1C(=O)NCCC(=O)NC(C)CCc1ccccc1` (stereo not given), the activity change, negative = inhibition is 1.3% (inactive).

Take `CN1C/C(=C/c2cccs2)C(=O)/C(=C\c2cccs2)C1`: the activity change, negative = inhibition was 19.3% (inactive).

As to `Cn1cccc1C(=O)OCC(=O)c1ccc(Br)s1`, the activity change, negative = inhibition is -97.9% (inactive).

Take `CCN1CCN(C(c2cccnc2)c2cc(Cl)c3cccnc3c2O)CC1` (stereo not given): the activity change, negative = inhibition was -81.5% (active).

Regarding `Nc1ccc(C(=O)N2CCN(S(=O)(=O)c3ccc(Cl)cc3)CC2)cc1[N+](=O)[O-]`, the activity change, negative = inhibition is 3.46% (inactive).

Regarding `O=C(CCl)Nc1ccc(Sc2ccc(NC(=O)CCl)cc2)cc1`, the activity change, negative = inhibition is -61.6% (active).

`CCCCn1c(N)c(N(CCOC)C(=O)c2cccc(OCc3ccccc3)c2)c(=O)[nH]c1=O`: the activity change, negative = inhibition was -6.51% (inactive).

On to `COc1ccc(OCc2cccc(C(=O)N3CCCC3)c2)cc1`, for which the activity change, negative = inhibition was -11% (inactive).

In the case of `COc1ccc(-c2cn(-c3ccc(OC)cc3)c(=S)[nH]2)cc1`, the activity change, negative = inhibition is 9.62% (inactive).

As to `CCOc1ccccc1NC(=O)c1cccnc1`, the activity change, negative = inhibition is -2.44% (inactive).

Regarding `O=C(O)c1ccc2c(c1)C(=O)N(NC(=O)c1ccc(O)cc1)C2=O`, the activity change, negative = inhibition was 0.898% (inactive).

Turning to `CC12CCC(=O)N1C(C(=O)NCCN1C(=O)S/C(=C\c3ccccc3F)C1=O)CS2` (stereo not given), the activity change, negative = inhibition was -0.188% (inactive).

`COc1ccc(/C=N/NC(=O)c2ccc3c(c2)OCCO3)c(OC)c1`: the activity change, negative = inhibition was -61% (active).

In the case of `CC(=O)Nc1ccc(NC(=O)C(C)OC(=O)C2CC(=O)N(CCc3ccccc3)C2)cc1` (stereo not given), the activity change, negative = inhibition was -2.7% (inactive).

With `COCOc1cc(O)c(C(=O)/C=C/c2ccc(OCOC)c(OCOC)c2)c(OCOC)c1`, the activity change, negative = inhibition is 23.1% (inactive).

Take `COc1ccccc1NC(=O)C(C)OC(=O)c1ccc(-n2cnnn2)cc1` (stereo not given): the activity change, negative = inhibition is -4.36% (inactive).

As to `COc1ccccc1C(c1nnnn1CC1CCCO1)N1CCN(c2ccccc2)CC1` (stereo not given), the activity change, negative = inhibition was -0.551% (inactive).

On to `Cc1cccc(NC(=O)Nc2ccc(OCc3ccccc3)cc2)n1`, for which the activity change, negative = inhibition was 1.3% (inactive).

Regarding `O=C(CCN1C(=O)C2CCCCC2C1=O)Nc1ccc(OC(F)F)cc1` (stereo not given), the activity change, negative = inhibition is 5.73% (inactive).

`CCn1cc(CN2CCC(C(=O)Nc3cccc(-c4cccc(Cl)c4)c3)CC2)c(C)n1`: the activity change, negative = inhibition is -68.5% (active).

Consider `O=C(c1ccccc1)c1ccc(OCC(O)CN2CCCC2)cc1` (stereo not given), for which the activity change, negative = inhibition was -61.3% (active).

For `COc1ccc(Sc2nc(-c3ccccc3)ncc2OC)cc1`, the activity change, negative = inhibition was -4.54% (inactive).

Turning to `COc1ccccc1NC(=O)[C@H](COCc1ccccc1)NC(=O)OC(C)(C)C`, the activity change, negative = inhibition was -65.5% (active).

In the case of `COc1cc(/C=N/NC(=O)c2cc(C)n(-c3ccc(F)cc3)c2C)cc(OC)c1O`, the activity change, negative = inhibition is -15.3% (inactive).

With `NC(=O)C1=C[C@H](c2csc3ccccc23)C[C@H](OCc2ccc(CO)cc2)O1`, the activity change, negative = inhibition was 5.45% (inactive).

In the case of `CCOc1ccc(C2=CC(c3ccccc3)n3ncnc3N2)cc1` (stereo not given), the activity change, negative = inhibition was -4.36% (inactive).

On to `CC(C)c1ccc(NC(=O)C2CCCN(S(=O)(=O)c3cccnc3)C2)cc1` (stereo not given), for which the activity change, negative = inhibition was -2.05% (inactive).

With `O=C(Nc1ccccc1)/C(=C/c1ccc([N+](=O)[O-])cc1)NC(=O)c1ccccc1`, the activity change, negative = inhibition is -11.2% (inactive).

As for `COc1cc(C(=O)NN(CCC#N)C2=NS(=O)(=O)c3ccccc32)cc(OC)c1OC`, the activity change, negative = inhibition was -1.4% (inactive).

Consider `CC(C)N(C(=O)Cn1c(SCC(=O)N2CCN(c3ccccc3)CC2)nc2ccccc21)C(C)C`, for which the activity change, negative = inhibition was -10.4% (inactive).

As to `CC1COc2ccccc2N1S(=O)(=O)c1ccccc1` (stereo not given), the activity change, negative = inhibition was -6.19% (inactive).

`Cc1cc2ccccc2n1CCC(=O)O`: the activity change, negative = inhibition is -0.843% (inactive).

Consider `Cc1ccccc1N1CC(C(=O)Nc2ccc(S(=O)(=O)N3CCCC3)cc2)CC1=O` (stereo not given), for which the activity change, negative = inhibition was -1.85% (inactive).

For `O=C(NC1CCCCC1)c1cc([N+](=O)[O-])ccc1N1CCOCC1`, the activity change, negative = inhibition is 0.205% (inactive).

On to `COc1ccc(C(=O)NNC(=O)c2cnccn2)cc1[N+](=O)[O-]`, for which the activity change, negative = inhibition is -85.3% (active).

As to `COc1ccc(S(=O)(=O)N2CCCCC2)cc1NC(=O)c1cc([N+](=O)[O-])ccc1N1CCOCC1`, the activity change, negative = inhibition is -3.7% (inactive).

For `CN(c1ccc2nc3ccccc3c(=O)n2n1)C1CCCCC1`, the activity change, negative = inhibition was -86.8% (active).

With `CCC(=O)N(Cc1cc2cc(OC)ccc2[nH]c1=O)c1ccccc1C`, the activity change, negative = inhibition is -6.72% (inactive).

For `Cc1ccc(NC(=O)CC(=O)Nc2ccc(C)cc2)cc1`, the activity change, negative = inhibition was 11.5% (inactive).

For `Brc1ccc(C2=CC(c3ccco3)n3ncnc3N2)cc1` (stereo not given), the activity change, negative = inhibition was -56.9% (active).

For `CCN(C(=O)CSc1nnc(-c2ccncc2)o1)c1ccccc1`, the activity change, negative = inhibition was -5.45% (inactive).

On to `O=C(N/N=C/c1ccc([N+](=O)[O-])o1)c1cccc(S(=O)(=O)N2CCOCC2)c1`, for which the activity change, negative = inhibition was 6.48% (inactive).

Consider `COc1cc2c(cc1OC)C(Cc1cc(OC)c(OC)cc1[N+](=O)[O-])=NCC2`, for which the activity change, negative = inhibition is -5.53% (inactive).

Regarding `COc1ccc(/C=C2/S/C(=N/N=C3\CC4CCC3(C)C4(C)C)NC2=O)cc1` (stereo not given), the activity change, negative = inhibition was -80.6% (active).

`Cc1ccc(Cl)c(OCC(=O)N(C)CC(=O)Nc2ccc(N3CCOCC3)cc2)c1`: the activity change, negative = inhibition is 4.7% (inactive).

With `CN(Cc1c(F)cccc1Cl)C(=O)CNC(=O)c1ccc2c(c1)OCO2`, the activity change, negative = inhibition is 2.65% (inactive).

Consider `CCOC(=O)c1cc(NC(=O)c2cccnc2)ccn1`, for which the activity change, negative = inhibition was -72.9% (active).

In the case of `Cn1c(-c2sc3cc(C(F)(F)F)cnc3c2-c2ccccc2)n[nH]c1=S`, the activity change, negative = inhibition was -4.57% (inactive).

`COc1cc2c(cc1O)[C@H](Cc1ccc(Oc3cc(C[C@@H]4NCCc5cc(OC)c(O)cc54)ccc3O)cc1)NCC2`: the activity change, negative = inhibition is -2.77% (inactive).

As to `COC(=O)c1c(-c2ccsc2)oc2ccc(-c3cc(OC)c(OC)c(OC)c3)cc12`, the activity change, negative = inhibition was 0.511% (inactive).

For `O=C(Nc1cccnc1)c1ccc(Cl)c([N+](=O)[O-])c1`, the activity change, negative = inhibition was -4.95% (inactive).

As to `Cc1cccc(C2=N/C(=C/c3cccs3)C(=O)O2)c1`, the activity change, negative = inhibition is -10.1% (inactive).

Take `CSc1nsc(NC(=O)Nc2ccccc2)n1`: the activity change, negative = inhibition was 4.05% (inactive).
